Screening results as filed in PubChem.
APP transl inh: APP translation inhibition. SH-SY5Y APP 5'UTR-luciferase reporter, luminescence. inhibition, % at 2 µM. actives 0.82% (n = 190,000);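 active = inhibition above a set limit, derived from the sample mean plus 3 SD, cut at about 45% in these data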
IEC-6 tox: IEC-6 cytotoxicity, counter-screen for KLF5 inhibitors. inhibition, % at 5 µM. AID 1825. actives 0.78% (n = 290,000). luminescence viability; in the data active = inhibition above about 22%;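 also: 0% = plate median of test compound wells and 100% = cytotoxic reference compound wells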
aSyn UTR inh: MLPCN primary screen, SNCA 5' untranslated region. inhibition, % (tested at 7.5 µM). actives 0.82% (n = 300,000). alpha-synuclein 5'UTR reporter, inhibitor activity; in the data active = inhibition above about 60%;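 also: H4 neuroglioblastoma cells stably carrying SNCA 5'UTR luciferase fusion; 0% = DMSO wells and 100% = positive control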
Ba/F3 V617F tox: reduce viability of Ba/F3 cells dependent on JAK2V617F; Ba/F3 EpoR-JAK2V617F viability, ATP luminescence; AID 1446; inhibition, % at 5.6 µM; actives 1.1% (n = 220,000);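 active = inhibition above the campaign mean plus 3 SD over all tested compounds, cut at about 24% in these data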;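 also: cytokine-independent growth of Ba/F3 cells driven by EpoR plus mutant JAK2; 0% = DMSO-treated cells and 100% = JAK inhibitor I control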
BaF3 parental: reduces parental Ba/F3 cell viability, JAK2V617F counter-screen; CellTiter-Glo ATP luminescence; inhibition, % at 5.6 µM; actives 1.1% (n = 220,000); AID 1486;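 active = inhibition above a per-campaign cutoff, the mean inhibition of all tested compounds plus 3 SD, cut at about 27% in these data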;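 also: 0% = DMSO wells and 100% = JAK Inhibitor I control wells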
KLF5 inhibitor: kruppel-like factor 5 inhibition | DLD-1 KLF5 promoter-luciferase reporter, luminescence | inhibition, % at 5 µM | actives 0.23% (n = 290,000) | AID 1700;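 active = inhibition above a per-plate limit of that plate's mean compound inhibition plus 3 SD, cut at about 60% in these data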;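 also: 0% = DMSO wells and 100% = LY294002 at 200 µM; higher means less KLF5 promoter-driven luciferase light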
* hit, by the source's call; x = not tested or not shown. Sampled rows, rich in hits. Any-hit rate of the full collection: about 2.2%.

SMILES | APP transl inh | IEC-6 tox | aSyn UTR inh | Ba/F3 V617F tox | BaF3 parental | KLF5 inhibitor
COC(=O)c1ccccc1NC(=O)c1nc(S(=O)(=O)Cc2ccccc2)ncc1Cl | x | 9 | 34 | x | x | 40
COc1ccc2ccccc2c1C(O)c1nccn1C (configuration not stated) | -5 | 6 | -13 | 59* | 38* | 8
COc1ccc(C)cc1NS(=O)(=O)c1ccc(NC(=O)CN(c2cc([N+](=O)[O-])ccc2C)S(C)(=O)=O)cc1 | 59* | 7 | 114* | 6 | 9 | 7
CCOC(=O)C(CC)/C(C)=N\NC(=O)c1ccccc1O (configuration not stated) | 52* | -4 | 93* | 10 | 9 | 16
COc1ccc(CCN(C)C(=O)CSc2nnc(-c3ccco3)o2)cc1OC | x | -8 | 9 | x | x | -22
COCC1CCCCN1C(=O)c1cc(COc2ccc3ncccc3c2)on1 (configuration not stated) | x | 14 | -24 | x | x | -18
O=C1/C(=C/c2ccccc2[N+](=O)[O-])COc2ccccc21 | 86* | 2 | -114 | 4 | -3 | 8
COc1ccc(NC(=O)CSc2nc3ccccc3n2-c2ccccc2)c([N+](=O)[O-])c1 | 10 | 1 | 24 | 2 | 5 | -11
CC1CCCN(CCCNC(=O)c2nn(C)c3c2CS(=O)(=O)c2ccccc2-3)C1 (configuration not stated) | x | 13 | 0 | x | x | 11
O=C(O)C1CSC(c2ccccc2)N1C(=O)c1ccco1 (configuration not stated) | 50* | -1 | 0 | -2 | 5 | -27
Cc1cc(=O)[nH]c(N/N=C/c2cccc(Br)c2)n1 | x | 2 | -24 | x | x | -41
CC1CCCCN1C(=O)CCc1nnc(Cc2c[nH]c3ccccc23)o1 (configuration not stated) | 8 | -4 | 1 | -4 | 4 | -30
CC(C)C(=O)Nc1ccc(C(=O)N/N=C/c2cc(Br)cc(Br)c2O)cc1 | 46* | 0 | 8 | 3 | 5 | -36
CCNC(=O)c1ccc(=O)n(Cc2ccc(Cl)cc2Cl)c1 | x | x | -7 | x | x | x
CCCNC(=S)N1CCC(C(=O)c2ccc(Cl)cc2)CC1 | x | 1 | -9 | x | x | -12
O=C(Nc1cccc(-c2cn3cccnc3n2)c1)c1ccco1 | 14 | -1 | -31 | -3 | 1 | -14
CN1CCN(c2ccc(Cl)cc2NC(=O)CCN2C(=O)c3ccccc3C2=O)CC1 | 7 | 2 | 1 | 5 | 10 | -24
Cc1ccc2nc(NC(=O)CSCC(=O)OCC(=O)c3ccccc3)sc2c1 | 21 | -5 | 62* | -3 | 1 | 4
Cc1ccccc1Cn1c(O)c(N=NC(=S)Nc2ccccc2F)c2ccccc21 | 15 | -4 | 73* | 3 | 2 | -7
O=C(/C=C/c1ccccc1)Nc1nc(-c2ccncc2)cs1 | -2 | 6 | -5 | 39* | 43* | -64
CN(C)c1nc(N/N=C/c2ccccc2O)nc(Nc2ccc(F)cc2)n1 | 48* | 3 | -60 | -2 | 5 | -3
COc1cc(OC)cc(C(=O)NNC(=O)c2ccccn2)c1 | 38 | 9 | 73* | -3 | -2 | 14
Cc1cc(C)c(C)c(S(=O)(=O)NCCCN2CCCC2=O)c1C | x | 2 | 6 | x | x | -21
O=C(C1CCCO1)N1CCN(C(=S)Nc2ccc(Cl)cc2)CC1 (configuration not stated) | -3 | -4 | 4 | 39* | 30* | -19
C/C(=N\Nc1ncc(Cl)cc1Cl)c1ccccn1 | 70* | 1 | 101* | 4 | 7 | -33
SMILES | APP transl inh | IEC-6 tox | aSyn UTR inh | Ba/F3 V617F tox | BaF3 parental | KLF5 inhibitor
CCOc1ccc(N(C(=O)Nc2ccccc2)C2=NCCC2)cc1 | -20 | 1 | -4 | -3 | 3 | -16
CCCNC(=O)c1ccc2snnc2c1 | -29 | -10 | 12 | -2 | -1 | -49
CC(=O)Nc1ccc(NC(=O)C(=O)c2cn(CC(=O)N3CCCC3)c3ccccc23)cc1 | x | 0 | -16 | x | x | -23
O=C(NCc1ccccc1Cl)C1CCN(S(=O)(=O)c2ccc(N3CCCC3=O)cc2)CC1 | x | -2 | 2 | x | x | 7
CSc1ccc(COC(=O)c2cc([N+](=O)[O-])ccc2N2CCOCC2)cc1 | x | x | 67* | x | x | x
Cc1ccc(SCc2cc(=O)[nH]c(/N=C(\N)Nc3ccc(C)c(C)c3)n2)cc1 | -25 | 7 | -6 | 2 | 2 | 7
O=C(CSc1ccc2c(c1)OCCO2)Nc1ncc(Cl)cc1Cl | 46* | -2 | 23 | -2 | 4 | -7
COc1ccc(S(=O)(=O)N2c3cc(Cl)ccc3Oc3nc4ccccc4nc32)cc1 | -17 | 5 | 100* | -5 | -1 | -7
Nc1nc(Nc2cccc3ccccc23)nc(C2CCCC2=O)n1 (configuration not stated) | -6 | -2 | -10 | 2 | 3 | 0
CCOc1ccc(Nc2nc3cc(S(=O)(=O)N(CC)CC)ccc3o2)cc1 | 12 | 8 | 78* | 3 | 0 | -4
CC(=O)Nc1ccc(NC(=O)C(C)OC(=O)CCc2c[nH]c3ccccc23)cc1 (configuration not stated) | x | x | -5 | x | x | x
Cc1nnc(NC(=O)CSc2nccn2Cc2ccc(F)cc2)s1 | x | -2 | 12 | x | x | -33
CC(C)CN1C(=O)NC(NS(=O)(=O)c2ccc(N)cc2)(C(F)(F)F)C1=O (configuration not stated) | -7 | -3 | 15 | -4 | -4 | -31
O=C(NCCO)c1cccc(S(=O)(=O)N2CCCCC2)c1 | -1 | -5 | 4 | 1 | 94* | -21
O=C1C=CC(=O)N1c1ccc(OC(F)F)cc1 | 56* | -2 | x | -1 | 0 | 2
Nc1cc(Cl)ccc1N1CCCCCC1 | -10 | -2 | 4 | 42* | 56* | -2
Cc1ccccc1-c1nc(CS(=O)(=O)CC(=O)NCCCN2CCN(C)CC2)c(C)o1 | x | -5 | -20 | x | x | -9
CCOc1ccccc1NC(=O)c1nnn(CC(=O)Nc2cc(C)cc(C)c2)c1N | x | 0 | 15 | x | x | -33
CC(=NCCc1c(C)[nH]c2ccc(C)cc12)C1=C(O)CC(c2ccccc2)CC1=O (configuration not stated) | 88* | 6 | 56 | 1 | 6 | -1
C=CCN(CC=C)CCCOc1ccc(C)cc1OC | -12 | -6 | -26 | -2 | -2 | -18
O=C(O)c1ccc(N/N=C/c2ccc3c(c2)OCO3)cc1 | 31 | 1 | 94* | -1 | 5 | 60
COc1ccccc1OCC(=O)Nc1cccc(N(C)S(C)(=O)=O)c1 | 56* | -2 | -9 | -2 | 2 | -21
Cc1ccc(NC(=S)N2CCN(S(C)(=O)=O)CC2)cc1C | x | 3 | x | x | x | -32
C=CC[N+]1(CC#Cc2ccccc2)CCCC1 | -1 | -5 | 4 | 46* | 56* | -3
